Only some compounds are listed: those with a hit (about 4.2% of all), similar ones and a draw of the others.
hgDAF-12 ag = activates the H. glycines DAF-12 receptor ligand-binding domain. hit rate 1.8% among 370,000. HEK293 GAL4-hgDAF12 UAS-luciferase reporter, agonist luminescence; normalized to butyrate control. activation, % at 6.8 µM;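 active means activation above a cutoff set at the mean of all screened compounds plus 3 SD, cut at about 10% in these data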;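 further: 0% = DMSO wells and 100% = sodium butyrate wells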
esBAF inh = inhibitors of esBAF chromatin remodeling in mouse ES cells; reporter increase, % at 12.5 µM; Bmi1-luciferase knock-in reporter, 24 h; 100% = twice the neutral-well signal; hit rate 2% among 350,000; in the data active means activation above about 40%;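 further: 0% = median of the plate's neutral control wells and 100% = double that signal; a rise in the Bmi1 reporter signal indicates esBAF inhibition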
Wnt bcat act = Wnt/beta-catenin pathway activation; Wnt/beta-catenin reporter cell assay, activator, plate reader; activation, % at 9.35 µM; hit rate 1.2% among 300,000; in the data active means activation above about 30%, passing the limit was not always enough;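 further: 0% = neutral control wells and 100% = positive control wells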
ssDAF-12 act = activators of S. stercoralis DAF-12 nuclear receptor. hit rate 1% among 370,000. HEK293 ssDAF-12/GRIP1 lit1-tk-luc reporter, luminescence; % of 3 µM dafachronic acid response. activation, % at 6.8 µM. AID 652126;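 active means activation above the mean over all tested compounds plus 3 SD, cut at about 0.9% in these data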;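 further: 0% = DMSO-only wells and 100% = 3 µM delta7-dafachronic acid wells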
DAX1 StAR inh = inhibitors of DAX1 repression of SF-1 activated StAR promoter. hit rate 1.1% among 370,000. AID 652010. inhibition, % at 6.8 µM. HEK293T StAR-luciferase reporter, SF-1/DAX-1 repression relief;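 active means inhibition above the mean over all tested compounds plus 3 SD, cut at about 3.6% in these data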;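 further: 0% = DAX-1 cells with DMSO and 100% = cells lacking DAX-1 with DMSO; higher inhibition means more luminescence from relief of DAX-1 repression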
hcDAF12 agonist = activates DAF-12 receptor from parasite H. contortus | HEK293 hcDAF-12 lit1-tk-luc reporter, luminescence; 0% DMSO, 100% Δ7-dafachronic acid | activation, % at 6.8 µM | hit rate 1.4% among 370,000 | AID 652067;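 active means activation above the mean of all tested compounds plus 3 SD, cut at about 5.5% in these data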;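 further: 100% = response to 3 µM Δ7-dafachronic acid high control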
LXRb hcDAF ctr = LXR-beta agonism as hcDAF-12 counter-screen; shares compounds with hcDAF12 agonist; 3,400 tested, under 10 active; activation, % at 6.8 µM; AID 743027; HEK293 Gal4-LXR tk-luc reporter, luminescence, 24 h; normalized: DMSO 0%, positive control 100%;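 active means mean percent activation of the reporter above a cutoff set as the average over tested compounds plus their standard deviation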
Target sequence (P55055 whole entry, looked up, the tested form may be a part): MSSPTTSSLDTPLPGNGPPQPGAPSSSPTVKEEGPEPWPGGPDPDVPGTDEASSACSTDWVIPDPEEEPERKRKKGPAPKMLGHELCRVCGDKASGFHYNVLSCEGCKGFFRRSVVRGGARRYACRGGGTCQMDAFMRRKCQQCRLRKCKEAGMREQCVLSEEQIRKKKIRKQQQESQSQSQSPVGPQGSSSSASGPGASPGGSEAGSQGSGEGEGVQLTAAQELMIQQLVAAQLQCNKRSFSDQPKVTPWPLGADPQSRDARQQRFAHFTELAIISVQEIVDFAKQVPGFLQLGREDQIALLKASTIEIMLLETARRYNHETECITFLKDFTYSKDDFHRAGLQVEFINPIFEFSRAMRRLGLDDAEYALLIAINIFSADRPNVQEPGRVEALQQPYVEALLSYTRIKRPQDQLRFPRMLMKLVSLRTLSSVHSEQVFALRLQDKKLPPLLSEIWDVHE
hcDAF12 conf = confirmation of H. contortus DAF-12 agonists; shares compounds with hcDAF12 agonist; HEK293 hcDAF-12 lit1-tk-luc reporter, luminescence; % of Δ7-dafachronic acid response; activation, % at 6.8 µM; hit rate 61% among 3,400;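 active means mean activation across triplicate tests above the threshold derived from the earlier primary screen, cut at about 5.5% in these data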;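 further: 0% = DMSO only wells and 100% = 3 µM Δ7-dafachronic acid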
Numbers without * were called inactive; u = inconclusive; x = no result given.

SMILES | hgDAF-12 ag | esBAF inh | Wnt bcat act | ssDAF-12 act | DAX1 StAR inh | hcDAF12 agonist | LXRb hcDAF ctr | hcDAF12 conf
N/C(=N\OC(=O)c1ccc(Cl)cc1[N+](=O)[O-])c1ccccn1 | 12* | 10 | 21 | 0 | 1 | 8.6* | 1 | 2
C[C@@H]1CN([C@H](C)CO)C(=O)c2cc(NS(=O)(=O)c3ccc(F)cc3)ccc2O[C@@H](C)CCCCO[C@@H]1CN(C)Cc1ccccc1 | x | -28 | x | x | x | x | x | x
CCCn1c(C)cc(C(=O)CN2C(=O)c3ccccc3C2=O)c1C | 11* | x | 43* | 0.9* | 3 | 9.7* | 1 | 12*
Cc1cc(C)c2nc(N3CCN(C(=O)c4cccs4)CC3)sc2c1 | -2 | x | 2 | -2 | 1 | -1 | x | x
C[C@H]1CCCCO[C@@H](CN(C)C(=O)CCC(F)(F)F)[C@@H](C)CN([C@@H](C)CO)C(=O)c2cc(NS(C)(=O)=O)ccc2O1 | x | -11 | x | x | x | x | x | x
Fc1ccc(C2Nc3cccc4cccc(c34)N2)cc1 | 4 | 1 | -4 | 0 | -1 | 7.1* | 0 | 3
O=C(C[C@H]1C[C@@H]2c3cc(NS(=O)(=O)c4ccc(F)cc4)ccc3O[C@@H]2[C@H](CO)O1)NCc1ccccc1F | x | -3 | x | x | x | x | x | x
CC(=O)NC(c1ccccc1)c1nc(/C=C/c2ccccc2)cs1 (stereo unspecified) | 3 | -5 | -1 | -1 | 1 | 0 | x | x
N#C/C(=C\c1ccc(-c2ccc(C(=O)O)cc2)o1)C(=O)Nc1ccc(F)cc1 | 9 | 2 | 0 | 0 | 1 | 6.9* | 0 | 5
O=C(O)c1ccc(/C=C/c2nc3ccccc3c(=O)[nH]2)cc1 | 0 | -7 | 0 | -1 | 0 | 0 | x | x
Cc1ccc(OC(=O)c2oc3ccc(F)cc3c2C)c(C)c1 | 11* | 15 | x | 1 | 0 | 8.1* | 0 | 3
O=C(O)c1cc(Cl)c2ccccc2c1O | 6 | 1 | x | 0 | 0 | 6.9* | 0 | 3
CC(=O)OCc1nc2ccccc2s1 | 12* | 43* | u | 0 | 4.0* | 7.7* | 1 | 12*
Clc1ccc(OCc2cc(-c3ccccc3)no2)cc1Cl | 3 | x | 1 | -1 | 0 | 1 | x | x
COCCNC(=S)NNc1ccccc1[N+](=O)[O-] | 2 | x | 4 | 0 | -1 | 8.7* | 0 | 5
O=C(/C=C/c1cccc([N+](=O)[O-])c1)Nc1ccccn1 | 0 | x | 0 | -2 | 1 | 2 | x | x
C[C@@H]1CN([C@H](C)CO)C(=O)c2cc(NS(=O)(=O)c3cn(C)cn3)ccc2O[C@@H](C)CCCCO[C@H]1CN(C)CC1CCCCC1 | x | 0 | x | x | x | x | x | x
CC(C)CC1c2[nH]c3ccccc3c2CCN1C(=O)c1cnccn1 (stereo unspecified) | 5 | x | 16 | 0.9* | 1 | 9.6* | 1 | 12*
Oc1[nH]c2ccccc2c1N=Nc1cccc(Cl)c1 | 9 | 52* | 17 | 1.2* | 1 | 8.9* | 1 | 13*
O=C(NCc1cccs1)C(NS(=O)(=O)c1cccc2nsnc12)c1ccccc1 (stereo unspecified) | -2 | -9 | -3 | 1 | 0 | 7.1* | 0 | 1
COc1cccc(C(=O)Nc2ccc(-n3nncc3C(C)(C)C)cc2)c1 | 2 | x | 1 | -2 | -1 | -2 | x | x
O=C(C[C@@H]1CC[C@@H]2[C@H](COC[C@@H](O)CN2Cc2cc(F)ccc2F)O1)NCc1ccc(Cl)cc1 | x | -1 | x | x | x | x | x | x
Cc1csc(NC(=O)c2ccc(OCC3CCCO3)cc2)n1 (stereo unspecified) | 13* | -22 | 6 | 0 | 4.3* | 6.7* | 1 | 4
Cc1ccc(C(=O)/C=C/Nc2ccccc2C(N)=O)o1 | 12* | 33 | 23 | 0 | 3 | 9.3* | 1 | 5
CN(C)C(=O)c1cccc(-c2ccc3c(c2)[C@@H]2[C@@H](CCN2C(=O)Nc2ccc(F)cc2)[C@H](CO)N3C)c1 | x | 8 | x | x | x | x | x | x
SMILES | hgDAF-12 ag | esBAF inh | Wnt bcat act | ssDAF-12 act | DAX1 StAR inh | hcDAF12 agonist | LXRb hcDAF ctr | hcDAF12 conf
O=C([C@@H]1[C@@H](CO)[C@@H]2Cn3c(ccc(C4=CCCC4)c3=O)[C@@H]2N1Cc1nccs1)N1CCOCC1 | x | -11 | x | x | x | x | x | x
CCCNC(=O)NC[C@@H]1[C@H](c2ccc(C3=CCCC3)cc2)[C@H](CO)N1C(C)=O | x | 5 | x | x | x | x | x | x
C[C@H](CO)N1C[C@H](C)[C@@H](CN(C)C(=O)Nc2ccc(C(F)(F)F)cc2)Oc2ccc(NS(=O)(=O)c3ccc(F)cc3)cc2CC1=O | x | 2 | x | x | x | x | x | x
C[C@@H]1CN([C@H](C)CO)C(=O)Cc2cc(NS(=O)(=O)c3cccs3)ccc2O[C@@H]1CN(C)C(=O)Nc1ccc(C(F)(F)F)cc1 | x | -2 | x | x | x | x | x | x
CCCN1C[C@H](C)[C@@H](OC)CN(C)C(=O)c2ccc(NC(=O)C3CCC3)cc2OC[C@@H]1C | x | 2 | x | x | x | x | x | x
Cc1cc(SCC(=O)O)nc2ccccc12 | 0 | 5 | 1 | -1 | 0 | 0 | x | x
O=[N+]([O-])c1cccc2ccc(/C=C/c3ccc(F)cc3)nc12 | 14* | x | x | 0 | 0 | 8.5* | 0 | 6.0*
Cc1cccc(C)c1NC(=O)/C(C#N)=C/c1ccc(-c2ccc(C(=O)O)cc2)o1 | 8 | 128* | 21 | 0 | 1 | 7.0* | 1 | 5
O=C(Nc1ccc(C(=O)N2CCN(c3ccncc3)CC2)cc1)c1ccc(Br)o1 | 1 | x | -1 | -1 | 0 | 0 | x | x
CCN1CCN(/C=N/c2nc(C)cs2)CC1 | 8 | 27 | 9 | 0 | 2 | 6.8* | 0 | 2
CCOC(=O)c1cn[nH]c1NC(=S)Nc1ccc(OC)cc1 | 9 | x | 23 | 0 | 2 | 8.0* | 1 | 9.3*
Cc1ccc(C2=Nc3ccccc3NC(C)(c3ccc(C)o3)C2)o1 (stereo unspecified) | 12* | 13 | x | 1.4* | 1 | 15* | 0 | 5.7*
COc1ccc(O)c(/C=C(\C#N)C(=O)Nc2ccccn2)c1 | 5 | 8 | 3 | 1 | 1 | 7.9* | 0 | 5.7*
C[C@@H]1CCCCO[C@H](CN(C)C(=O)Cc2ccccc2)[C@@H](C)CN([C@H](C)CO)C(=O)c2cc(NC(=O)NC3CCCCC3)ccc2O1 | x | 1 | x | x | x | x | x | x
Clc1c(CSc2nc3ccccc3o2)nc2ccccn12 | 10* | 1 | x | 1 | 4.2* | 7.0* | 1 | 7.0*
O=C(Cn1cc(SCc2ccccc2Cl)c2ccccc21)N1CCOCC1 | 6 | 82* | x | -1 | 1 | 11* | 0 | 5
CS(=O)(=O)Nc1ccc2c(c1)[C@@H]1C[C@@H](CC(=O)NCc3ccc(Oc4ccccc4)cc3)O[C@@H](CO)[C@@H]1O2 | x | -15 | x | x | x | x | x | x
CC1(C)Nc2ccccc2C(=O)N1c1ccc(Br)cc1 | 13* | x | 66* | 3.0* | 3 | 6.8* | 1 | 5
CCOC(=O)C1(Cc2ccccc2Cl)CCN(C(=O)c2cc(C)on2)CC1 | 7 | 35 | 4 | -1 | 0 | 0 | x | x

Assay outcomes from PubChem BioAssay.
